Assay results from PubChem BioAssay AID1460 (National Center for Advancing Translational Sciences (NCATS), 2008).
Hit rate of the full screen: of about 270,000 compounds, about 5,800 (2.1%) were called active. About 16% were inconclusive and are not listed. This is one part of a sample in which actives are shown more often than they occur. Calls come from the whole dose curve; as a rule, active = well fitted inhibition curve with a large enough effect; inconclusive = small, poorly fitted or top-dose-only effect; inactive = flat fitted curve, though single readings scatter.

Target: Microtubule-associated protein tau (Homo sapiens) (UniProt P10636)
Assay: qHTS for Inhibitors of Tau Fibril Formation, Thioflavin T Binding; note: nearly all actives have a fitted effect of over 55% in size
Settings: recombinant tau K18 P301L, heparin-induced fibrillization, ThT fluorescence; series mostly up to 57.4 µM
Summary of the method: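 ThT emission at 510 nm, taken 1 hr after adding 30 uM dye, quantifies aggregates formed when 20 uM heparin acts on human tau K18 P301L for 6 hr at 37 C.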
Potency is the fitted concentration of half-maximal effect.

Sequence of Microtubule-associated protein tau (Homo sapiens) (P10636 561-689 P618L limits assumed): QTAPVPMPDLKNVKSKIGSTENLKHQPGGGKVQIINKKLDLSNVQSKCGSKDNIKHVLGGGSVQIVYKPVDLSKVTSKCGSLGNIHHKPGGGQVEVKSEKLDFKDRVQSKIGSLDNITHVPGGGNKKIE

Potency, inactive:
c1ccc(-c2oc3ncnc(N4CCOCC4)c3c2-c2ccccc2)cc1
Cc1ccc(NC(=O)CSc2nc3c(c(=O)[nH]2)CN(Cc2ccc4c(c2)OCO4)CC3)cc1C
O=C(NC1CC(=O)N(c2ccc(F)cc2)C1)c1ccc(S(=O)(=O)N2CCCC2)cc1 (stereo unspecified)
CCc1nnc(NC(=O)c2cccc(S(=O)(=O)N(C)c3ccc(OC)cc3)c2)s1
COc1ccc(N2CCN(C(=O)CSc3ncnc4c3cnn4-c3ccc(OC)cc3)CC2)cc1
CCCn1c2ccccc2c2cnn(CC(=O)NCCCN3CCCCC3CC)c(=O)c21 (stereo unspecified)
CC(C)CC(=O)NCC(c1ccc2c(c1)OCO2)N1CCN(c2ccc(F)cc2)CC1 (stereo unspecified)
Cc1ccccc1Nc1c(-c2ccccc2)nc2ncccn12
CC1=C(C(=O)Nc2ccccc2)C(c2ccco2)C(C#N)=C(SCC(N)=O)N1 (stereo unspecified)
Cc1c(CCNC(=O)c2ccc(C(F)(F)F)cc2)sc2nc(-c3ccc(F)cc3)nn12
COc1ccc(OC)c(CNC(=O)c2c3c(nc4ccccc24)C(=O)N(C2CCCCC2)C3)c1
Cc1ccc(C)c(N2C(=O)N(Cc3c(F)cccc3Cl)c3ccccc3S2(=O)=O)c1
COc1ccc(C(=O)c2oc3ccccc3c2NC(=O)COc2cccc(C)c2)cc1
CCc1nc2onc(C)c2c(=O)n1CC(=O)O
CC(C)c1ccc(C2C(C#N)=C(N)Oc3c2oc(CO)cc3=O)cc1 (stereo unspecified)
COc1ccc(-c2nnc(SCC(=O)Nc3ccccc3C)o2)cc1OC
CCOc1ccc(C(NC(=O)c2cc(OC)c(OC)c(OC)c2)c2cc(Cl)c3cccnc3c2O)cc1 (stereo unspecified)
Cc1c(-c2nc(-c3ccc4c(c3)OCO4)no2)nnn1-c1ccc(Br)cc1F
COc1cc(CC(=O)N/N=C/c2ccccc2)c([N+](=O)[O-])cc1OC
Cc1ccc(C(=O)Nc2c(C(=O)NC(C)(C)C)oc3ccccc23)cc1
COc1ccc(C)cc1NC(=O)C(=O)NCCc1sc(-c2cccc(C)c2)nc1C
CCN1CCC(N(Cc2ccc(F)cc2)C(=O)Nc2cc(C)ccc2C)CC1
CNC(=S)Nc1ccc([N+](=O)[O-])cc1
Cc1ccc(Cn2c(=O)n(-c3ccc(C)cc3)c(=O)c3c2c2cc(C)ccc2n3C)cc1
Cc1ccc2cccc(NC(=O)c3ccc(OC(C)C)cc3)c2n1
N#C/C(=C\c1ccccc1C(F)(F)F)C(=O)Nc1ccccc1F
Cc1c(NC(=O)/C=C/C(=O)O)cccc1[N+](=O)[O-]
CN1c2ccc(Cl)cc2-c2nc(SCC(=O)Nc3cc(F)ccc3F)ncc2S1(=O)=O
COC(=O)CCNc1ccc2c(c1)OCCO2
Cc1noc2ncnc(NCc3ccccc3Cl)c12
Cc1nnc(C)n1-c1ccc(C(=O)Nc2cccc(Br)c2)cc1
NC1=NC(c2cc(F)cc(F)c2)n2c(nc3ccccc32)N1 (stereo unspecified)
O=C(CN1CCN(Cc2ccccc2)CC1)NC(c1ccccc1)c1ccccc1
O=C(NC1CC1)c1ccc2c(c1)NC(=O)c1ccccc1S2
Cc1nc2ccc(S(=O)(=O)N(CC(=O)Nc3ccc(F)cc3)Cc3ccccc3)cc2s1
CCc1ccccc1NC(=O)c1sc2nc3c(cc2c1N)CN(Cc1ccccc1)CC3
CC1=Nc2cc(C(=O)NCc3ccc(C)cc3)ccc2Sc2ccc(Cl)cc21
COc1ccc(NC(=O)CSc2nccn2C2CCCC2)cc1OC
Cc1ccc(-n2ncc(C(=O)N(C)Cc3ccccc3)c2-n2cccc2)cc1
COC(=O)c1cc(NC(=O)c2sc3ccccc3c2Cl)cc(C(=O)OC)c1
CCOC(=O)c1c(NC(=O)c2cccs2)sc(C)c1C
CCC(=O)N1c2ccccc2CC1C(=O)N1CCN(c2ccccc2F)CC1 (stereo unspecified)
COc1ccc(C)cc1N(C)C(=O)c1c(C)oc2ncnc(N3CCOCC3)c12
Cc1ccc(CN2CCC(CNC(=O)c3cnn(-c4ccccc4Cl)c3C3CCN(C(=O)OC(C)(C)C)CC3)CC2)cc1
Cc1cc(C)c(C#N)c(SCC(=O)Nc2ccccc2)n1
CCOc1cccc(/C=N/NC(=S)NCCN2CCOCC2)c1O
COc1cccc(CC(=O)Nc2ccc(-c3csc(C)n3)cc2)c1
CC(=O)c1ccc(NS(=O)(=O)c2ccc(-c3cc(C)no3)s2)cc1
O=C(Nc1ccccc1)/C(=C/c1ccc([N+](=O)[O-])cc1)NC(=O)c1ccccc1
Cn1c(=O)sc2cc(NS(=O)(=O)c3ccc(C(C)(C)C)cc3)ccc21
CSc1ncc(C(=O)NCc2ccccc2Cl)c(C(F)(F)F)n1
CSc1ccc(C2C(C(=O)Nc3ccccc3)=C(C)Nc3nc4ccccc4n32)cc1 (stereo unspecified)
Cc1ccc(Cl)cc1NC(=O)NC1COc2ccccc2C1 (stereo unspecified)
Oc1ccccc1N1CCN(C(=S)NCc2ccccc2)CC1
N#C/C(=C\c1ccc(N2CCOCC2)o1)C(=O)N1CCOCC1
O=C(NC(Nc1nc2ccc([N+](=O)[O-])cc2s1)(C(F)(F)F)C(F)(F)F)c1ccccc1
CCC(=O)Nc1cccc(-c2nc3cc(C)ccc3o2)c1
Cc1ccc(Cl)cc1N1CCN(S(=O)(=O)c2cc3[nH]c(=O)c(=O)[nH]c3cc2C)CC1
CCCN(CCC)C(=O)Cn1c(=O)n(-c2ccc(Cl)cc2)c(=O)c2c3c(sc21)CCCCC3
COc1ccc2cc1Oc1ccc(cc1)C[C@H]1c3cc(c(OC)cc3CCN1C)Oc1c(O)c(OC)cc3c1[C@H](C2)N(C)CC3
O=C(COc1ccccc1F)Nc1ccc(C(=O)OCc2cc(=O)n3nc(C4CC4)sc3n2)cc1
CC(CC(=O)N1CCN(c2ccccc2)CC1)c1ccccc1 (stereo unspecified)
CCCCOC(=O)/C(C#N)=C/c1ccc(-c2cccc(C(F)(F)F)c2)o1
Cc1ccc(-n2ncc3c(N4CCC(C(N)=O)CC4)ncnc32)cc1
COc1cccc(Cn2c(CNS(=O)(=O)c3ccc(Cl)s3)nc3cccnc32)c1
CC1=CC(C)(C)N(C(=O)CSc2nnc(-c3ccccc3)o2)c2ccc(C)cc21
COc1ccc(CCNC(=O)c2cc3cccc4c3n2CC(C)S4)c(OC)c1OC (stereo unspecified)
O=C(CSc1cn(CC(=O)N2CCOCC2)c2ccccc12)Nc1ccccc1
CCCc1nn2c(=O)cc(COC(=O)c3ccc(NC(=O)C(C)Oc4ccccc4)cc3)nc2s1 (stereo unspecified)
Cc1c(NC(=O)CCC2CCCCC2)cc(C(=O)N2CCOCC2)cc1[N+](=O)[O-]
C=CCOc1ccc(/C=N/NC(=O)C(C)Sc2ccccn2)cc1OCC (stereo unspecified)
O=C(CN1C(=O)CCn2nc(-c3ccccc3)cc21)NCc1ccccc1
COc1cc(NC(=O)C2CCN(c3cnccn3)CC2)cc(OC)c1
O=[N+]([O-])c1cc(-c2nc(-c3ccccc3)no2)ccc1NCc1ccco1
O=C(Nc1ccc(Br)cc1)c1ccc(Br)c(S(=O)(=O)NCc2ccccc2)c1
COc1ccc(NC(=O)c2cc3cc(C)ccc3n2C)cc1
Cc1ccc(N2C(=O)S/C(=C/c3cn(C)c4ccccc34)C2=O)cc1
O=C(CCC(=O)c1cccs1)NCc1ccccc1
Cc1ccc(Cl)cc1NC(=O)CCC(=O)N1CC(C)Sc2ccccc21 (stereo unspecified)
CCOC(=O)C1CCCN(S(=O)(=O)c2cc(-c3cc(C)no3)ccc2OC)C1 (stereo unspecified)
COc1ccc(S(=O)(=O)Nc2ccc(O)c(Sc3nc4ccccc4s3)c2)cc1
COc1cccc(C(=O)Nc2ccc(-c3cc(C(F)(F)F)nn3-c3ccccc3)cc2)c1
COc1ccc(CCNC(=O)c2nn(C)c3c2CSc2ccccc2-3)cc1OC

Potency, active:
Cc1cccc(Oc2c([N+](=O)[O-])c(=O)n(C)c3ccccc23)c1 14.1 µM
Nc1nc(-c2sc3nc4c(cc3c2N)CCCC4)nc(N2CCOCC2)n1 3.55 µM
CNC(=O)c1c(NC(NC(=O)c2ccco2)C(=O)c2ccc(Cl)cc2)sc2c1CCCC2 (stereo unspecified) 25.1 µM
Cc1nc2ccccc2nc1N/N=C/c1ccc(O)cc1O 14.1 µM
Oc1ccc(N=Nc2nccs2)c(O)c1 3.55 µM
Cc1cccc(NC(=O)c2sc3nc4c(c(-c5ccco5)c3c2N)CCC4)c1 7.94 µM
COc1ccc(/C=C/C(=O)c2cc(Br)ccc(=O)c2O)cc1 4.47 µM
CC(=O)c1cc(C#N)c(SCC(=O)Nc2nccs2)nc1C 7.08 µM
CCOc1ccc2cc(C#N)c(SCC(=O)OC)nc2c1 3.16 µM
C=CC[n+]1c(-c2ccc(C)cc2)csc1NNC(=O)Nc1ccccc1 15.8 µM
N#CC1=C(N)Oc2c(sc3ccccc23)C1c1ccco1 (stereo unspecified) 15.8 µM
COc1ccc(OC)c(Nc2nc(-c3ccc(O)c(O)c3)cs2)c1 10 µM
CC1=C/C(=N\OS(=O)(=O)c2ccccc2)C=CC1=O 3.16 µM
CCc1ccc(-c2cc(C(=O)NCc3ccco3)c3ccccc3n2)s1 25.1 µM
Cc1ccc(/C=C(\C#N)C(=O)Nc2cccc3ncccc23)o1 14.1 µM
CSC1=N/C(=C\C=C\c2cccs2)C(=O)S1 14.1 µM
Cc1cc(/C=N/Nc2ccc([N+](=O)[O-])cn2)c(C)n1-c1cccc(C(=O)O)c1 2.82 µM
CNC(=S)N/N=C/c1ccc(N2CCOCC2)s1 17.8 µM
